rCAG binder – r(CAG) repeat RNA binding; TO-PRO-1 dye displacement fluorescence; inhibition, % at 3 µM; 370,000 tested, 1.3% active;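 active = inhibition above the plate cutoff, the mean of all test compounds on that plate plus 3 SD, cut at about 35% in these data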;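 also: higher means more dye released from RNA so lower well fluorescence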
FAS TE block – blocks the thioesterase domain of human fatty acid synthase. P49327. recombinant FAS-TE, OMFH fluorogenic substrate, fluorescence endpoint. inhibition, % at 15 µM. 360,000 tested, 0.67% active. AID 602261;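 active = compounds whose normalised, plate-corrected inhibition of enzyme fluorescence in the single-dose primary screen is 50% or more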
NadD inh – NadD (S. aureus) enzyme inhibition; purified NadD enzyme, colorimetric absorbance read-out; inhibition, % at 20 µM; 360,000 tested, 0.78% active; AID 602399; in the data active = inhibition above about 26%
NR3A LBD binder – modulators (binders) of human NR3A ligand-binding domain; NR3A LBD differential scanning fluorimetry, Tm shift; 0% = protein alone, 100% = glycine-bound protein; Tm shift relative to glycine control, % at 25 µM; 340,000 tested, 2.5% active; AID 1259313;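 active = melting temperature shift of at least 10% of the positive control shift, at one fixed dose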
Each line names hits and unclear results; the compound was inactive in the other large screens. Only some compounds are listed: those with a hit (about 4.3% of all), similar ones and a draw of the others.

N#CCC(=O)Nc1ccc(C(=O)OCc2ccccc2Oc2ccccc2)cc1	NR3A LBD binder 17
CSC(=Cc1ccc(C(=O)c2ccc(C)cc2)n1C)S(C)=O (stereo unspecified)	none (no result: FAS TE block, NadD inh, NR3A LBD binder)
CC12CCCc3c(O)cc(=O)n(c31)-c1ccccc12 (stereo unspecified)	NR3A LBD binder 21
Cc1nc2c(C)cccc2cc1C(=O)N/N=C/c1cccnc1	NR3A LBD binder 14
COc1ccc(C(=O)NCc2ccncc2)cc1S(=O)(=O)N1CCOCC1	none
CCOC(=O)[C@H]1[C@H]2COc3ccc(C)cc3[C@@H]2N2C(=O)c3ccc(Cl)cc3NC(=O)[C@@]12C	none
C=C(C)C1CC=C(C)C(=NNC(=O)c2ccncc2)C1 (stereo unspecified)	NR3A LBD binder 11
O=C(Nc1ccc(Cl)c(Cl)c1)OCc1cnc(Cl)s1	NR3A LBD binder 12
Cc1ccc(C(=O)NNC(=O)C2CCN(C(=O)OC(C)(C)C)CC2)cc1	NR3A LBD binder 30.1
O=C(O)c1ccc(C[n+]2c(-c3ccccc3)csc2Nc2ccccc2)cc1	NR3A LBD binder 18
Cn1c(=O)c2c(c3ccccc31)OC(C)(C)C=C2	none (no result: FAS TE block, NadD inh, NR3A LBD binder)
Nc1nonc1-c1nc2ccccc2n1CC(=O)N/N=C/c1ccc(-c2ccccc2C(=O)O)o1	none
Oc1ccc(NC(=S)N=Nc2c(O)[nH]c3ccc(Br)cc23)cc1	none
Cc1ccc(C)c(N(CC(=O)Nc2ccc(-c3nc4ccc(C)cc4s3)cc2)S(C)(=O)=O)c1	NR3A LBD binder 23
COc1cc(C(=O)NC(=S)Nc2ccc([N+](=O)[O-])cc2C)cc(OC)c1OC	none
CCCCCCCCN1C(=O)[C@@H](CC(=O)NCC2CCCCC2)C[C@@]2(C(=O)OC)C1=C[C@H](C(C)C)O[C@@H]2C1CC1	none (no result: FAS TE block, NadD inh, NR3A LBD binder)
CCOC(=O)C1Nc2ccc(Br)cc2C2C=CCC12 (stereo unspecified)	rCAG binder 63
Cc1cccc(C(=O)Nc2nc3ncccn3c2-c2ccccc2)c1	none (no result: FAS TE block, NadD inh, NR3A LBD binder)
O=[N+]([O-])c1ccc2nc(-c3ccccc3)[nH]c2c1	NR3A LBD binder 16
O=C(COC(=O)CCC(=O)c1cccs1)Nc1ccc(S(=O)(=O)N2CCOCC2)cc1	NR3A LBD binder 15
O=C(COc1ccc(Cl)cc1)Nc1ccc(NC(=O)c2ccco2)cc1	NR3A LBD binder 17
CCc1ccc(NC(=O)c2ccc(F)c(S(=O)(=O)NCC3COc4ccccc4O3)c2)cc1 (stereo unspecified)	NR3A LBD binder 16
COc1cccc(/C=N/NC(=O)c2[nH]c(C)c(C(=O)N/N=C/c3cccc(OC)c3O)c2C)c1O	NadD inh 35
CCn1cc(C(=O)NCc2ccco2)c(=O)c2cc(S(=O)(=O)N3CCc4ccccc4C3)ccc21	none
COc1ccc(/C=N/Nc2nc3ccccc3s2)cc1O	NR3A LBD binder 13
CCN1Cc2nnn(CC3CCCCC3)c2-c2ccccc2S1(=O)=O	none (no result: FAS TE block, NadD inh, NR3A LBD binder)
COc1cc(/C=C(\C#N)c2ccccn2)ccc1OCc1ccccc1	none
COc1ccc(N(C)S(=O)(=O)c2cccc(C(=O)Nc3ccc(-n4cnnn4)cc3)c2)cc1	NR3A LBD binder 25.9
Cc1cccc(CSc2nc(N)c(C#N)c(-c3cccs3)c2C#N)c1	NR3A LBD binder 13.3
COc1cc(C2C(C#N)=C(N)Oc3c2ccc2ccccc32)ccc1OCC(=O)Nc1ccccc1C (stereo unspecified)	rCAG binder 35.7
C=CCn1c(Cc2cccs2)nnc1SCC(=O)Nc1ccc(OCc2ccccc2)cc1	none (no result: FAS TE block, NadD inh, NR3A LBD binder)
CC(=O)Nc1ccc(C(=O)OCC(=O)Nc2ccc(S(=O)(=O)N3CCOCC3)cc2)cc1	none
C=CCNc1nc(Nc2ccc([N+](=O)[O-])cc2)nc(N2CCCC2)n1	none
CCOC(=O)Cc1nc(N2CCN(CCO)CC2)c2c(C)c(C(=O)OCC)sc2n1	none (no result: FAS TE block, NadD inh, NR3A LBD binder)
CC(C)C(=O)Nc1ccc(C(=O)N/N=C/c2cc(Br)cc(Br)c2O)cc1	NR3A LBD binder 31
COc1cccc(NC(=O)CN(C)C(=O)c2cn(-c3ccccc3)nc2-c2cccs2)c1	NR3A LBD binder 14
CCCCNC(=O)C[C@H]1C[C@@]2(C(=O)OC)C(=C[C@H](C(C)(C)C)O[C@@H]2C)N(Cc2ccc(Cl)cc2Cl)C1=O	none (no result: FAS TE block, NadD inh, NR3A LBD binder)
CCCCCNC(=O)C(c1ccccc1F)n1c(=O)c(-c2ccco2)nc2ccccc21 (stereo unspecified)	rCAG binder 40 (no result: FAS TE block, NadD inh, NR3A LBD binder)
COC(=O)c1ccc(Cn2ccc3ccc(-c4ccc5ccn(C(=O)C6CCCCC6)c5c4)cc32)cc1	none (no result: FAS TE block, NadD inh, NR3A LBD binder)
O=C(C1=C[C@@H]2[C@H]3C(=O)N(c4cccc(Cl)c4)C(=O)[C@H]3[C@@H](C(=O)c3ccc(Cl)cc3)N2C=C1)c1ccccc1	NadD inh 57, NR3A LBD binder 14 (no result: rCAG binder)
CCOC(=O)[C@]12CCCC3=C1N(CCC3)C(=O)[C@@H](CC(=O)NCc1ccccc1)C2	none (no result: FAS TE block, NadD inh, NR3A LBD binder)
COc1ccc(OC)c(/C=N/n2c(-c3n[nH]c4c3CCC4)n[nH]c2=S)c1	NR3A LBD binder 14
COC(=O)c1ccc(-n2nnnc2SCC(=O)N2CCCCC2)cc1	NR3A LBD binder 37.4
O=[N+]([O-])c1cccc(-c2cnc3ccccc3n2)c1	none
C#CCOCCOCCOCCNc1nc(N2CCN(C(=O)CCCCCCCCCCNC(=O)Cn3cc(CCCCCN)nn3)CC2)nc(N2CCN(C(=O)CCCCCCCCCCNC(=O)Cn3cc(C[C@@H](C)O)nn3)CC2)n1	NR3A LBD binder 30.3 (no result: rCAG binder)
O=C(CC(=O)c1ccccc1O)c1ccc(F)cc1	none
Cc1ccc(CN2CCCCC(NC(=O)c3c(F)cccc3F)C2=O)cc1 (stereo unspecified)	none (no result: FAS TE block, NadD inh, NR3A LBD binder)
COc1cccc(NC(=O)Nc2nnc(COCCO)s2)c1	none (no result: NR3A LBD binder)
CN(C)c1ccc(C(CNS(=O)(=O)c2ccc3ccccc3c2)c2c[nH]c3ccccc23)cc1 (stereo unspecified)	NR3A LBD binder 16
Cc1ccc(C(=O)COC(=O)CNS(=O)(=O)c2ccccc2)cc1[N+](=O)[O-]	NR3A LBD binder 18
OC(COCC(F)(F)C(F)(F)C(F)(F)C(F)F)Cn1c2ccccc2c2ccccc21 (stereo unspecified)	NR3A LBD binder 29
Cn1c(CNc2ccc(Cl)cc2)nc2ccccc21	NR3A LBD binder 12
N#Cc1ccc2nc(-c3ccc(CN4CCC(c5nc6ccccc6[nH]5)CC4)cc3)c(-c3ccccc3)nc2c1	none (no result: FAS TE block, NadD inh, NR3A LBD binder)
COC(=O)[C@]12C[C@H](CC(=O)NCCc3ccccc3OC)C(=O)N(Cc3ccc4c(c3)OCO4)C1=C[C@H](C(C)C)O[C@@H]2C1CC1	none (no result: FAS TE block, NadD inh, NR3A LBD binder)
Brc1ccc(-c2nn3c(-c4ccccc4)nnc3s2)cc1	none (no result: FAS TE block, NadD inh, NR3A LBD binder)
COc1ccc(OC)c(S(=O)(=O)NCC2CCN(C(=O)C(=O)c3cccs3)CC2)c1	none (no result: FAS TE block, NadD inh, NR3A LBD binder)
COc1ccc(S[C@]2(C(=O)N3CCCC3)CC(=O)N(c3ccc4c(ccn4C)c3)[C@@H]2c2ccc(OC)cc2)cc1	none (no result: FAS TE block, NadD inh, NR3A LBD binder)
CC(C)OCc1c(C(=O)OC/C(O)=C(\C#N)c2nc3ccccc3[nH]2)oc2ccccc12	none
COc1cccc(-c2nnc(SCc3cc(C)ccc3C)n2Cc2ccco2)c1	none (no result: FAS TE block, NadD inh, NR3A LBD binder)
O=S(=O)(/N=C(/NS(=O)(=O)c1ccccc1)c1ccccc1)c1ccccc1	none
CSC[C@H](NC(=O)COc1cc2c(c3oc(=O)c(C)c(C)c13)CCC(C)(C)O2)C(=O)O	none
COc1ccc(/C=C/C(=O)NCCc2nc3ccccc3[nH]2)cc1	none
COc1ccc(/C=C(\NC(=O)c2ccc(C)cc2)C(=O)NCCCn2ccnc2)cc1	none

Source: PubChem
